Source: PubChem BioAssay (NCI)
Values joined by “and” are separate entries in the source; they are usually repeats but may differ in a detail not shown here. Equal entries are not always repeated. The panel holds about 83,000 compounds, 20% with a hit somewhere; the sample as a whole holds those more often.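 Negative percent growth values reflect cell death: -40 means 40% of the cells present at the start died, and -100 means all died.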 A number with no mark means an inactive call. Active and inactive are the calls of the source. The calls were made as follows: active = growth percent below 10; inactive = the rest.

Assays:
Assay in all cases: NCI-60 one-dose screen, 48 h (100 = growth as untreated, 0 = no growth, -100 = all killed)
HCT-15 colon = conditions: 10 µM unless noted
HT29 colon = conditions: 10 µM unless noted
SNB-75 CNS = conditions: 10 µM unless noted
SNB-19 CNS = conditions: 10 µM unless noted
U251 CNS = conditions: 10 µM unless noted
PC-3 prostate = conditions: 10 µM unless noted
SK-MEL-5 melanoma = conditions: 10 µM unless noted
UACC-62 melanoma = conditions: 10 µM unless noted
LOX IMVI melanoma = conditions: 10 µM unless noted
SK-MEL-28 melanoma = conditions: 10 µM unless noted
SN12C renal = conditions: 10 µM unless noted
UO-31 renal = conditions: 10 µM unless noted
TK-10 renal = conditions: 10 µM unless noted
CAKI-1 renal = conditions: 10 µM unless noted
CCRF-CEM leukemia = conditions: 10 µM
MOLT-4 leukemia = conditions: 10 µM unless noted
SK-MEL-2 melanoma = conditions: 10 µM unless noted
EKVX NSCLC = conditions: 10 µM
A498 renal = conditions: 10 µM unless noted
ACHN renal = conditions: 10 µM unless noted

Structure (SMILES)	growth (HCT-15 colon)	growth (HT29 colon)	growth (SNB-75 CNS)	growth (SNB-19 CNS)	growth (U251 CNS)	growth (PC-3 prostate)	growth (SK-MEL-5 melanoma)	growth (UACC-62 melanoma)	growth (LOX IMVI melanoma)	growth (SK-MEL-28 melanoma)	growth (SN12C renal)	growth (UO-31 renal)	growth (TK-10 renal)	growth (CAKI-1 renal)	growth (CCRF-CEM leukemia)	growth (MOLT-4 leukemia)	growth (SK-MEL-2 melanoma)	growth (EKVX NSCLC)	growth (A498 renal)	growth (ACHN renal)
Nc1ncnc2c1ncn2C1OC(COP(=O)(O)O)C(O)C1O (stereo unspecified)	109%	114%	93.1%	103%	112%	101%	117%	104%	108%	119%	99.9%	100%	122%	106%	105%	109%	–	–	–	–
CCCCOC(=O)/C=C\C(=O)NC(N)=O	90.8%	97%	95.9%	91.4%	96.4%	83%	99.8%	79.1%	79.1%	97.6%	87.2%	31%	119%	-58% (active)	75.2%	65.4%	111%	95%	106%	–
Cc1cc2ccccc2cn1	104% and 105%	109% and 102%	92.9% and 83.1%	95.3% and 97.7%	99.4% and 103%	95.3% and 96%	101% and 109%	92.5% and 95.2%	102% and 99.7%	109% and 200%	94% and 104%	83.2% and 82.6%	103% and 93.4%	100% and 67.8%	102% and 120%	112% and 88.7%	107%	–	100% and 197%	–
Nc1nc(N)c2[nH]cnc2n1	107%	101%	91.3%	96.1%	111%	79.3%	98.1%	84.3%	83%	99.9%	102%	86.9%	121%	84.6%	98.2%	92.6%	109%	97.5%	109%	89.3%
CC(C)NCC(O)c1ccc(O)c(O)c1 (stereo unspecified)	104% and 106% and 99.5%	100% and 111%	75.3% and 83.1% and 82.2%	101% and 89.5% and 93.5%	98.6% and 118% and 99.2%	93.8% and 95.8%	94.6% and 90.3% and 120%	101% and 109% and 98.5%	94.2% and 111% and 95.4%	–	76.5% and 91.4% and 92.8%	82.6% and 106% and 76.1%	92.5% and 87.4%	93.6% and 83.6%	90.8% and 100% and 103%	98.5% and 95.2% and 98.8%	110% and 240%	104% and 85% and 91.2%	95.8% and 119% and 78.3%	–
CN(C)c1ccc(/C=C\C(=O)c2ccccc2)cc1	83.3% and 66.5% and 72%	53.6% and 58.5% and 57.6%	70.1% and 100% and 93.4%	98.7% and 92.3% and 61.6%	82.2% and 80.6%	88.3% and 94.4% and 76%	95.2% and 89.4% and 89.1%	88.4% and 91.1% and 84.9%	84.5% and 75.6% and 77.4%	93% and 103% and 89.8%	95.6% and 98.8% and 95%	74.5% and 69.4% and 63.9%	76.6% and 79% and 70.5%	86.9% and 93.8%	70.4% and 65% and 74%	74.5% and 85.3% and 72.2%	93.3% and 91.9% and 72.1%	–	91.8% and 71.8% and 102%	99.4% and 101%
CC(=O)NCC(=O)c1ccc([N+](=O)[O-])cc1	111%	107%	99.1%	103%	102%	98.4%	103%	101%	95%	105%	105%	80.5%	–	103%	99.5%	98.4%	136%	–	81.2%	–
O=C(/C=C/c1ccccc1)c1ccccc1	86.3%	68.9%	101%	79%	75.1%	111%	84.4%	102%	89.7%	–	100%	79.3%	114%	99.2%	–	–	101%	–	94.2%	107%
CCc1cc(C)cc(O)c1	111%	99.4%	98%	103%	96%	97.1%	105%	108%	105%	111%	105%	77.3%	98.6%	108%	98.4%	98.1%	–	–	102%	–
CN1CNC(=O)NC1	109% and 101%	101%	94.8% and 110%	109% and 103%	118% and 87.5%	94% and 87.2%	113% and 95.9%	111% and 107%	99.6% and 95.4%	–	105% and 102%	98.5% and 87.6%	112% and 115%	98.5% and 106%	108% and 91.3%	99.9% and 85.2%	114%	97.3%	100% and 72.4%	–
CCN(CCNS(C)(=O)=O)c1ccc(N)c(C)c1	71.5% and 106%	87.8%	128% and 95.5%	101% and 109%	82.3% and 108%	86.7% and 78.7%	81.1% and 98.4%	71.4% and 82.2%	52.9% and 68.4%	80.2% and 104%	88.1% and 93.5%	42.2%	55.8% and 17.7%	39.4% and 73.2%	35.7%	66.3% and 96.3%	21.6%	88.9%	104% and 94.2%	–
CC1(C)COC(=S)N1	103%	104%	87.4%	107%	101%	100%	112%	93%	99.9%	104%	93.5%	90.7%	101%	95.7%	108%	108%	107%	–	121%	97.5%
